Bioassay records (PubChem)
L3MBTL1 block – qHTS Assay for the Inhibitors of L3MBTL1 | Lethal(3)malignant brain tumor-like protein 1 (Homo sapiens), Q9Y468 | AlphaScreen L3MBTL1–H3K9me1 peptide binding | Potency, µM (highest dose often 57.1 µM), inactives show top-dose activity, negative = inhibition, actives largely listed as inhibitors | 230,000 tested, 0.66% active; also: % is scaled to controls: 0 for no effect and ±100 for the full control effect; nearly all actives have a fitted effect of over 60% in size
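Read-out is AlphaScreen signal from streptavidin donor and nickel chelate acceptor beads (10 ug/mL final each) bridging L3MBTL1 (50 nM) and biotinylated K9-monomethylated H3(1-15) peptide (75 nM), after 30 min compound exposure at room temperature.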
BAZ2B block – qHTS Assay for Inhibitors of BAZ2B; AlphaScreen BAZ2B-H3K14Ac peptide displacement; Bromodomain adjacent to zinc finger domain protein 2B (Homo sapiens), Q9UIF8; 360,000 tested, 4.4% active; Potency, µM (titrated, usually from 114 µM), for the others: at the highest dose activity change, negative = inhibition, actives largely listed as inhibitors; also: % is scaled to controls: 0 for no effect and ±100 for the full control effect; nearly all actives have a fitted effect of over 60% in size
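Protein-peptide AlphaScreen: BAZ2B 50 nM, b-H3K14Ac 50 nM, 1x PBS pH 7.4 + 0.01% Tween-20. Preincubation 30 min RT; cpd 30 min RT (top 110 uM); beads 20 min RT, light-protected.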
HP1b chromo inh – HTS for Inhibitors of HP1-beta Chromodomain Interactions with Methylated Histone Tails | AlphaScreen HP1-beta / biotin-H3K9me3 peptide binding | 390,000 tested, 0.56% active | Chromobox protein homolog 1 (Homo sapiens), P83916 | Potency, µM (titrated, usually from 114 µM), inactives show at the top dose activity change, negative = inhibition, hits mostly inhibitors; also: nearly all actives have a fitted effect of over 70% in size
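Compound inhibition of the preformed complex between 50 nM HP1-beta and 50 nM biotinylated H3K9me3 peptide was read by AlphaScreen. Buffer was PBS pH 7.4 with 0.01% Tween-20. Incubations ran 30 min at room temperature, with 10 ug/mL donor/acceptor beads.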
G9a block – qHTS Assay for Inhibitors of Histone Lysine Methyltransferase G9a; 350,000 tested, 8.8% active; AID 504332, 2011; Histone-lysine N-methyltransferase EHMT2 (Homo sapiens), Q96KQ7; G9a H3K9 monomethylation, AlphaScreen, 2 h; Potency, µM (highest dose often 102 µM), inactives show top-dose activity, negative = inhibition, hits mostly inhibitors; also: % is scaled to controls: 0 for no effect and ±100 for the full control effect; nearly all actives have a fitted effect of over 75% in size
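AlphaScreen read-out: biotin-H3K9 peptide (500 nM) methylation by 20 nM enzyme with 20 uM SAM, 2 h at room temperature after 15 min compound preincubation; anti-monomethyl H3K9 antibody plus donor/acceptor beads, 10 min dark.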
GLS inhibitor – qHTS for Inhibitors of Glutaminase (GLS); Glutaminase kidney isoform, mitochondrial (Homo sapiens), O94925; Potency, µM (highest dose often 45.5 µM), inactives show at the highest dose activity change, negative = inhibition, hits mostly inhibitors; AID 624170, 2012; 410,000 tested, 0.21% active; GLS enzymatic activity, qHTS titration; also: % is scaled to controls: 0 for no effect and ±100 for the full control effect
Target sequence (O94925 whole entry, looked up, canonical isoform): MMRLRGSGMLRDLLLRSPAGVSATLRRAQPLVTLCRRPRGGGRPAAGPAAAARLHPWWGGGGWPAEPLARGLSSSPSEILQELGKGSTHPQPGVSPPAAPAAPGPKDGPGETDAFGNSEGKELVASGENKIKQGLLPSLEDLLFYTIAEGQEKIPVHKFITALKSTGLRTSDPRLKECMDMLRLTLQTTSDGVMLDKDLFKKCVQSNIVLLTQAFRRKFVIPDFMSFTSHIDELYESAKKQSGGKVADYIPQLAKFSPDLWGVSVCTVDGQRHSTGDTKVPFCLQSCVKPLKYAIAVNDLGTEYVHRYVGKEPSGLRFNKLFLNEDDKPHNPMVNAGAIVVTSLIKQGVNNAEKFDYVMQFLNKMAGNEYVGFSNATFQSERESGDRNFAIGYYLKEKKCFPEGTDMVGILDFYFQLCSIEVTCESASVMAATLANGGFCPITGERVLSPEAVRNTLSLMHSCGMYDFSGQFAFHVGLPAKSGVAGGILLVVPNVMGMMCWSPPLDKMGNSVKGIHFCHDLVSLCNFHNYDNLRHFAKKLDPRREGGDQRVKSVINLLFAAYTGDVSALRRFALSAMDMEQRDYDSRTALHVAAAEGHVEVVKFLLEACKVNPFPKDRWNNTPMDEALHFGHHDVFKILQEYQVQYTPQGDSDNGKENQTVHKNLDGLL
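Compounds were pin-transferred onto hKGA, after which L-glutamine (1 mM solution) and a detection mix of glutamate oxidase, HRP and Amplex Red were added. Initial and 30 min RT fluorescence reads were collected.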
JMJD2A Tudor – qHTS Assay for Inhibitors of JMJD2A-Tudor Domain | AlphaScreen JMJD2A-Tudor / H3K4me3 peptide binding | Potency, µM (series often up to 114 µM), inactives show at the highest dose activity change, negative = inhibition, hits mostly inhibitors | 390,000 tested, 4.4% active | AID 504339, 2011; also: % is scaled to controls: 0 for no effect and ±100 for the full control effect; nearly all actives have a fitted effect of over 50% in size
* = called active by the depositor; ? = inconclusive; . = no result given; ! = not active in a repeat; [ ] = remark or other dose. Compounds with a hit are over-represented: about 10% of the library has one in this group of screens. Calls follow the shape of the dose curve; as a rule, active = well fitted curve in the direction sought with a large enough effect; inconclusive = small, poorly fitted or top-dose-only effect, or another doubt; inactive = no such curve, though single readings can be large; an effect the other way counts as inactive or inconclusive. Potency is read from the fitted curve at half-maximal effect.

SMILES	L3MBTL1 block	BAZ2B block	HP1b chromo inh	G9a block	GLS inhibitor	JMJD2A Tudor
COc1cc2c(cc1OC)/C(=C/C(=O)c1ccc(F)cc1)NCC2	.	50µM*	-30%	79µM*	-5%	?
COc1cccc(N2CCN(C(=O)c3cnc4c(-c5ccc(F)cc5)c(C)nn4c3C)CC2)c1	.	?	-4%	-9%[59 µM]	14%	-29%
O=C(Cc1ccccc1)Nc1sc2c(c1C(=O)Nc1ccc(Cl)cc1)CCOC2	.	.	.	.	.	-24%
Cc1ccc(-n2c(-c3ccncc3)n[nH]c2=S)c(C)c1	0%	-14%	32%	.	-3%	18µM*
Cc1ncc(CO)c(/C=N/NC(=S)Nc2ccc(Cl)c(Cl)c2)c1O	?	22µM*	?	.	-8%	?
Cc1cccc(NS(=O)(=O)c2nnc(NC(=O)C3CCCCC3)s2)c1	4%	6.3µM*!	34%	8.9µM*!	0%	-15%
COc1ccc(OCC(O)CN2CCN(c3ccc(OC)cc3)CC2)cc1 (stereo not given)	.	-17%	3%	32µM*	9%	?
CC(=O)C1=C(c2ccc(Cl)c(Cl)c2)N(C(C)=O)n2cnnc2S1	.	12%	107%	0%[59 µM]	?	10%
CN(C)c1ccc(N=Nc2ccccc2C(=O)OCC(=O)NC2CCCC2)cc1	?	13µM*	-87%	11µM*	10%	32µM*
COc1cc(CC(=O)NCC(C)(C)N2CCOCC2)cc(OC)c1OC	.	1%	15%	50µM*	-1%	-5%
Nc1ccccc1SCc1ccccc1	.	11%	58%	13%[59 µM]	5%	-12%
Cc1cc2c(s1)c1cnn(Cc3c(Cl)cccc3Cl)c(=O)c1n2C	.	.	.	.	.	-26%
COc1ccc(C2=CSC3=C(C(=O)c4cccc(S(=O)(=O)N(C)C)c4)CCN23)cc1	.	-27%	14%	8.9µM*	10%	?
COCCn1c(=O)c(-c2cccc(C#N)c2)nc2cnc(N3CCNCC3)nc21	.	.	.	6%[12.7 µM]	.	.
COc1cccc(C)c1NC(=O)C(OC(=O)CNC(=O)c1ccccc1)c1ccccc1 (stereo not given)	.	.	.	.	.	-9%
N#Cc1c(-n2cccc2/C=N/O)sc2c1CCCC2	-26%	45µM*	?	?	1%	45µM*
CCc1ccc(-c2nc(NC(=S)NC(=O)c3cccs3)sc2C)cc1	.	4%	-12%	-3%[59 µM]	-21%	-22%
Cn1ccnc1SCC(=O)c1cc2ccccc2o1	-1%	?	-31%	40µM*	29%	?
CCCOc1cccc(-c2cc(C(=O)NNC(=S)NCC)c3ccccc3n2)c1	.	-7%	-12%	-49%[12.7 µM]	12%	-34%
O=c1oc2c3c(ccc2c2ccccc12)OCN(Cc1ccc(Cl)cc1)C3	.	-27%	39%	1.4µM*	17%	-15%
CC(=O)Nc1ccc(S(=O)(=O)NC2=C(N3CCN(Cc4ccccc4)CC3)C(=O)c3ccccc3C2=O)cc1	.	20µM*	32µM*	?	19%	35µM*
COc1ccc2c(c1)-c1nc(/N=C/c3ccccc3O)sc1CC2	-9%	?	?	?	-6%	?
CCOC(=O)c1c(C)[nH]c(C(=O)COC(=O)COc2ccccc2C=O)c1C	0%	-36%	-13%	-3%[59 µM]	?	45µM*
C=CCc1cc(C)ccc1OCCOCCC(C(=O)OCC)C(=O)OCC	114%	172%	88%	55%[59 µM]	7%	8%
O=C(O)CCn1nnc(-c2cccs2)n1	-9%	79µM*	17%	?	5%	-13%
